# Sm TGR inh: S. mansoni TGR enzyme inhibition; Q962Y6; purified TGR, DTNB reduction, TNB absorbance 405 nm; Potency, µM (titrated, usually from 114 µM), without a hit: top-dose activity change, negative = inhibition, most hits filed as inhibitors; 360,000 tested, 3% active; also: potency is read from the fitted curve at half-maximal effect; % is scaled to controls: 0 for no effect and ±100 for the full control effect; nearly all actives have a fitted effect of over 60% in size
#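 TGR 20 nM + NADPH 100 uM (dispensed conc.), cpd preinc 15 min RT; start with NADPH (500 uM addition) then DTNB (15 mM addition). Kinetic TNB absorbance, 405 nm filter. Four-parameter Hill fit across titration.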
# CHX counter: affects cycloheximide protein synthesis inhibition readout, counter-screen. cell reporter, cycloheximide protein synthesis inhibition counterscreen. max response, %. 300,000 tested, 12% active. AID 2314; in the data active = max response mostly above about 13%, no sharp cut-off; inactive = mostly below about 14%; also: read at 38.3 µM for the half of the compounds with a filed dose; 0% is about no effect
# Shiga inhibitor: inhibitors of Shiga toxin in Vero cells; Vero cells, Shiga toxin protein synthesis inhibition reporter; AID 2315; 290,000 tested, 9.2% active; inhibition, % at 38.7 µM; in the data active = inhibition mostly above about 28%, no sharp cut-off; inactive = mostly below about 43%; also: 0% is about no effect
# LmPK inhibitor: blocks Leishmania mexicana pyruvate kinase activity | 290,000 tested, 0.37% active | Q27686 | Potency, µM (highest dose often 57.5 µM), for the others: top-dose activity change, negative = inhibition, most hits filed as inhibitors | AID 1721 | purified LmPK, Kinase-Glo ATP luminescence, 1 h; also: potency is read from the fitted curve at half-maximal effect; % is scaled to controls: 0 for no effect and ±100 for the full control effect
# Target sequence (Q27686 whole entry, looked up): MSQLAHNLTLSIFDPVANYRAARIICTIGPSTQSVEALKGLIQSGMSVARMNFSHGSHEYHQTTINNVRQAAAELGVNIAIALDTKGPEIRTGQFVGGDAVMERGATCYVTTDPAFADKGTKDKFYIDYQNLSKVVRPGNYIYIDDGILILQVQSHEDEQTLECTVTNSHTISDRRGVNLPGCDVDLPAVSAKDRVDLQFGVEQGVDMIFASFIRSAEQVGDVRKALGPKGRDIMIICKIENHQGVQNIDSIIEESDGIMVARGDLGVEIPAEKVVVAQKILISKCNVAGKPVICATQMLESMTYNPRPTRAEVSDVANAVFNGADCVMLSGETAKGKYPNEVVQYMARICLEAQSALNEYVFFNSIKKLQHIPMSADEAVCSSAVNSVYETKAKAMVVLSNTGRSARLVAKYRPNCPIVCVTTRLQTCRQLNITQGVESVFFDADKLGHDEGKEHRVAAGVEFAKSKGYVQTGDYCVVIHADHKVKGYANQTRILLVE
#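 Purified LmPK (0.1 nM) converted ADP (0.1 mM) to ATP with PEP (0.5 mM) in imidazole buffer pH 7.2 with KCl and MgCl2, 1 h at room temperature. ATP was read by Kinase-Glo luminescence; data normalized to uninhibited and no-enzyme controls.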
# FBPA Giardia inh: blocks Giardia fructose-bisphosphate aldolase activity; A8B2U2; purified Giardia FBPA; Potency, µM (highest dose often 59.6 µM), without a hit: at the top dose activity, negative = inhibition, most hits filed as inhibitors; AID 2451; 290,000 tested, 0.71% active; also: potency is read from the fitted curve at half-maximal effect; % is scaled to controls: 0 for no effect and ±100 for the full control effect; nearly all actives have a fitted effect of over 55% in size
#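 Giardia FBPA (40 nM reagent) was preincubated 10 min at RT with compound (up to 57.5 uM final), then substrate plus GAPDH/TPI/NAD/arsenate coupling system with diaphorase/resazurin was added; resorufin fluorescence (525/598 nm) was read after 20 min.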
# Tb PYK inh: blocks Trypanosoma brucei pyruvate kinase. Q57TT1. TbPYK enzyme, Kinase-Glo Plus ATP luminescence, 45 min. Potency, µM (series often up to 76.8 µM), for inactives: at the top dose activity, negative = inhibition, usual class: inhibitors. 410,000 tested, 0.12% active. AID 624173; also: potency is read from the fitted curve at half-maximal effect; % is scaled to controls: 0 for no effect and ±100 for the full control effect; nearly all actives have a fitted effect of over 50% in size
#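 Luminescence from Kinase-Glo Plus, added after a 45-minute room-temperature reaction, served as the end-point read-out. The enzyme and substrate were preincubated with compound before ADP (130 uM final) initiated turnover. Concentration-effect curves came from normalized qHTS data.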
# Numbers without * were called inactive; ? = inconclusive; / = not tested or not shown; [ ] = another dose, or the depositor's remark. This is one part of a sample in which hits are shown more often than they occur. Unless noted, calls follow the shape of the dose curve; as a rule, active = well fitted curve in the direction sought with a large enough effect; inconclusive = small, poorly fitted or top-dose-only effect, or another doubt; inactive = no such curve, though single readings can be large; an effect the other way counts as inactive or inconclusive.
SMILES,Sm TGR inh,CHX counter,Shiga inhibitor,LmPK inhibitor,FBPA Giardia inh,Tb PYK inh
CN(C)c1ccc(/C=N/n2cnn(Cc3ccccc3Cl)c2=S)cc1,-9%,38*,97*,-4%,-15%,-9%
O=C(O)CCc1ccc(-c2cccs2)n1CCC(=O)O,7.1µM*,10,-26,7%,-14%,-7%
CCCc1nn(C)c(C(=O)Nc2ccc(CC)cc2)c1Cl,-10%,17,35*,-4%,3%,2%
CC(C)Cc1nc2sc3c(SCC(N)=O)ncnc3c2c2c1CCC2,-1%,17,12,-1%,1%,-2%
S=C(NCC1CCCO1)N1CCc2ccccc2C1 (stereo not drawn),-1%,15,20,-8%,/,-1%
COc1ccc(-c2csc(NC(=O)CSc3nc(C)cs3)n2)cc1,/,/,/,/,/,6%
Cc1cccnc1NC(=O)CNC(=O)c1cccs1,-2%,/,/,/,/,-2%
OC[C@H]1NC[C@H](O)[C@@H](O)[C@H]1O,/,/,/,/,6%,/
Cc1cc(C)c(S(=O)(=O)N2CCN(C(=O)C(C)Cn3cncn3)CC2)c(C)c1 (stereo not drawn),0%,-7,-4,-2%,1%,0%
CC1(C)Cc2c(C#N)c(N)sc(=S)c2CS1,32µM*,-3,-2,7%,?,?
CCN(C(=O)C1CCN(S(=O)(=O)c2ccc3c(c2)CCCN3C(=O)C2CCC2)CC1)c1cccc(C)c1,0%,/,/,/,/,-2%
CCO[C@@H](Cc1ccc(OCCc2ccc(OS(C)(=O)=O)cc2)cc1)C(=O)O,/,/,/,/,/,-5%
C=CCC(C)(O)c1ccc(OC)cc1 (stereo not drawn),/,/,/,/,0%,/
CC(C)C[C@H](N)C(=O)N[C@H](C(=O)N[C@@H](CCCN=C(N)N)C(=O)N[C@H](CS)C(=O)NCC(=O)N[C@@H](CCCCN)C(=O)N[C@@H](Cc1cnc[nH]1)C(=O)N[C@@H](CO)C(=O)N[C@@H](CCCN=C(N)N)C(=O)O)C(C)C,/,-1,-5,/,5%,/
Cc1ccc(NC(=O)CSc2ncc3ccccn23)cc1C,-1%,39*,130*,1%,-27%,-2%
COc1ccc(Cl)cc1NC(=O)CN(c1cccc(C)c1C)S(C)(=O)=O,5%,/,/,/,/,3%
Cc1ccc(CNC(=O)CN2C(=O)CCn3nc(-c4ccccc4)cc32)cc1,-2%,/,/,/,/,2%
CCOC(=O)C1CCN(c2nnc(N3CCCC3=O)s2)CC1,6%,23*,43*,-10%,-1%,-2%
CCc1nc2ccc(C(=O)NCCN3CCOCC3)cn2c1N(C=O)Cc1ccc(OC)cc1,/,/,/,/,/,1%
Cc1cc(O)c(C=O)c2c1C(=O)Oc1c(CO)c(O)c3c(c1O2)C(O)OC3=O (stereo not drawn),14µM*,2,12,-7%,?,2%
Cc1noc(Cn2c(=O)c3ccccc3n(CC(=O)Nc3ccc(C(C)C)cc3)c2=O)n1,-5%,/,/,/,/,2%
O=C(Nc1ccccc1O)c1c(O)c2c([nH]c1=O)CCCC2,/,40*,116*,5%,-10%,4%
COc1cc(Br)cc2cc(C(=O)NCC3CCCO3)c(=O)oc12 (stereo not drawn),-3%,-2,-3,-2%,3%,-24%
Cc1ccsc1/C=N/Nc1cccc(C(=O)O)c1,2%,56*,118*,-7%,14%,-20%
NC(=O)c1ccc(N2CCCCCC2)c([N+](=O)[O-])c1,3%,3,3,0%,4%,1%
SMILES,Sm TGR inh,CHX counter,Shiga inhibitor,LmPK inhibitor,FBPA Giardia inh,Tb PYK inh
Cc1ccc2nc(-c3ccc(NC(=O)C(C)N4C(=O)c5ccccc5C4=O)cc3)sc2c1 (stereo not drawn),-11%,93*,51*,-1%,1%,7%
Cc1cccc(N2CC(C(=O)Nc3ccc4c(c3)OCCO4)CC2=O)c1C (stereo not drawn),-2%,11,71*,-1%,1%,-5%
O=C1NC(=O)N(Cc2ccco2)C(=O)/C1=C/C=C/c1ccco1,2µM*,0,-4,2%,1%,-14%
Cc1ccc2c(c1)N(C(=O)N1CCC(C(=O)NCCC3=CCCCC3)CC1)CC(C)O2 (stereo not drawn),2%,/,/,/,/,-1%
O=C(c1cc(-c2ccc(F)cc2)on1)N1CCOCC1,-3%,27*,45,-3%,8%,-1%
Cc1nc2cc3sc(C)nc3cc2s1,12%,33*,73*,5%,-15%,-1%
N#Cc1nc(-c2ccco2)oc1NCCc1ccccc1,-9%,28*,27*,2%,4%,-1%
O=C(/C=C/c1ccc(-c2ccccc2[N+](=O)[O-])o1)c1ccc(Br)cc1,?,11,12,3%,-16%,-6%
COC(=O)CSc1nc(C)c(C(C)=O)cc1C#N,-5%,24*,46,-1%,3%,0%
CC(=O)c1cccc(NC(=O)CCc2c(C)nc3c(-c4ccc(F)cc4)c(C)nn3c2C)c1,-15%,/,/,/,/,8%
N/C(=N\OC(=O)c1ccc(OCC(F)(F)F)nc1)c1ccc(Cl)cc1,-2%,-1,-4,-2%,2%,3%
Nc1c(-c2ccccc2)cnn1-c1cccc([N+](=O)[O-])c1,-22%,31*,81*,1%,-2%,-5%
COc1cc(/C=N/n2cnnc2)ccc1OCCOc1ccccc1,?,-4,-3,0%,3%,-6%
CC(=O)c1c(C)oc2c1cc(O)c1ccccc12,-4%,20*,31,0%,-20%,5%
O=C(O)C(=O)/C(=C\c1ccsc1)c1ccc2ccccc2n1,0%,27*,87*,-3%,/,3%
CC(=O)Oc1cccc(N2C(=O)c3ccc(C(=O)O)cc3C2=O)c1,0%,-4,-3,-20%,15%,-3%
CC(C)CNC(=O)c1ccc2c(c1)C(=O)N(C1CCCCC1)C2=O,-11%,-3,-3,-12%,6%,1%
c1ccc(-c2cnc(-c3ccccc3)nc2)cc1,4%,69*,88*,?,4%,-1%
Cc1cccc(/C=N/NC(=O)c2ccncc2)n1,12%,1,-14,-1%,?,1%
COc1ccc(-c2cc(C(=O)N/N=C(\C)c3cccnc3)c3ccccc3n2)c(OC)c1,-5%,18,42*,-7%,/,-1%
C=C(C)C1CC=C(C)/C(=N/NC(=O)COc2ccccc2Cl)C1 (stereo not drawn),-3%,-4,19,-1%,0%,-6%
COc1ccc(NC(=O)CC2C(=O)N(c3cccc(OC)c3)C(=O)N2CCC2=CCCCC2)cc1 (stereo not drawn),6%,/,/,/,/,7%
COCC(=O)Nc1nc2ccccc2s1,2%,29*,50*,-9%,9%,-1%
O=C(Nc1nc2n(n1)C(c1ccc(F)cc1)C=C(c1ccc(Cl)cc1)N2)c1ccco1 (stereo not drawn),0%,/,/,/,/,-11%
Cc1ccc2nc(-c3ccc(NC(=O)C4CCCO4)cc3)[nH]c2c1 (stereo not drawn),1%,55*,44,-25%,-8%,0%

# From PubChem BioAssay
